# p53 reactivation – mutant p53 re-activation in reporter cells | H1299 p53-A138V BP100-luciferase reporter, luminescence, 24 h | Potency, µM (highest dose often 92.2 µM), actives largely listed as activators | 320,000 tested, 0.063% active; note: nearly all actives have a fitted effect of over 45% in size
#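 H1299 (p53-null), stable ts p53-A138V + BP100-Luc; 1000 cells/well, Opti-MEM/10% FBS; cpd 4 pt, 1:5; 24 h, 37 deg C, 5% CO2; detection reagent 10 min RT; luminescence.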
# Mito fusion act – blocks mitochondrial division or promotes mitochondrial fusion | S. cerevisiae fusion-defective mutant growth rescue, CellTiterGlo 48 h | 320,000 tested, 0.23% active | Potency, µM (series often up to 46.1 µM), actives largely listed as activators; note: nearly all actives have a fitted effect of over 45% in size
#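 Yeast fusion mutant, YPEG (non-fermentable carbon), compound, 48 h at 37C non-permissive; CellTiterGlo added, 10 min RT, luminescence read. Rescued growth = division inhibition.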
# IL2 activator – IL-2 activation; IL-2 activation reporter assay, cell-based qHTS; stimulated with anti-CD3/CD4/CD28 beads; in transgenic mouse T cells; activation, % (series mostly up to about 46 µM); 360,000 tested, 0.065% active; in the data active = activation above about 50%; inconclusive = mostly about 30% to 49%
#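 EGFP and DsRed fluorescence is measured by plate cytometry in unstimulated transgenic mouse T cells exposed to compound for 60 minutes, then stimulated 18 hours at 37 degrees C with anti-CD3/anti-CD4 beads plus anti-CD28.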
# BRCA1 expr up – activators of BRCA1 expression | MCF7-BRCA1-FFLuc reporter, luminescence, 48 h; response scale: scaled: vehicle 0%, 10 µM genistein 100% | Potency, µM (highest dose often 46.1 µM), usual class: activators | 380,000 tested, 1.1% active | AID 624202; note: nearly all actives have a fitted effect of over 80% in size
#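 MCF7 cells carrying a BRCA1-firefly luciferase reporter (2000 cells/well, phenol-red free MEM) were attached for 2 h at 37 °C, then given compounds for 48 h. Luminescence was read 15 min after luciferase reagent; activity normalized to genistein (10 microM) and DMSO.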
# TCR activator – activators of T cell receptors | Potency, µM (top dose mostly 9.22 µM), hits mostly activators | 330,000 tested, under 10 active | primary human leukocytes, anti-CD3, IL-2 HTRF, 48 h
#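 Primary human leukocytes were stimulated with a-CD3 beads plus compounds for 48 hr without co-stimulation; secreted IL-2 was quantified by HTRF using a-IL-2-K (europium cryptate) and a-IL-2-d2, excited at 320nm with acceptor emission read at 665nm.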
# Hits are given with their value; – = inactive; ? = inconclusive; · = no result given; [ ] = dose if it differs, or a comment. Shown are actives, neighbours in structure and some others; about 1.3% of the full set was active somewhere. Unless noted, calls come from the whole dose curve; as a rule, active = well fitted curve in the direction sought with a large enough effect; inconclusive = small, poorly fitted or top-dose-only effect, or another doubt; inactive = no such curve, though single readings can be large; an effect the other way counts as inactive or inconclusive.
SMILES,p53 reactivation,Mito fusion act,IL2 activator,BRCA1 expr up,TCR activator
O=S(=O)(c1ccc2ncccc2c1)N1CCN(c2nc(-c3cccs3)nc3ccccc23)CC1,·,·,·,–,·
O=C(N/N=C/c1cccc([N+](=O)[O-])c1)c1cccs1,?,–,–,13µM,–
Cc1c(-c2nc(N)nc(Nc3ccccc3)n2)oc2ccccc12,–,14.1µM,–,–,–
CC1(C)CCc2cc(O)ccc2O1,·,·,·,–,·
CCOC(=O)c1cc(-c2ccc3c(c2)OCCO3)n[nH]1,–,–,–,?,–
c1ccc(CCNc2nc(-c3ccccn3)cs2)cc1,?,–,–,?,–
Clc1cccc(CNc2ncnc3nc[nH]c23)c1,·,·,·,–,·
CCC(=O)Nc1ccc(NC(=O)c2cc3ccccc3o2)cc1,–,–,–,–,–
Cc1cc(C(=O)COC(=O)Cc2c(F)cccc2Cl)c(C)n1C,·,·,–,5µM,·
Cc1cc(C)nc(N/N=C/C(Cl)=C/c2ccccc2)n1,–,–,–,10µM,–
O=C(COc1ccccc1Br)NCc1ccccn1,–,–,–,11µM,–
O=C(Nc1ccc(NC(=O)C2CC2)cn1)c1ccccc1,–,–,–,?,–
COC(=O)N/N=C\c1ccc(OC(=O)c2ccco2)cc1,–,–,–,–,–
C/C(=N\NC(=O)c1ccc(O)cc1)c1cccc(NC(=O)c2ccc(Cl)cc2)c1,·,·,–,5.6µM,–
Cc1cccc(C)c1NC(=O)/C(C#N)=C/c1cccs1,–,–,–,–,–
O=C(Nc1ccc2c(c1)OCCO2)c1cnc2n(c1=O)CCS2,?,–,–,7.08µM,–
Cc1cccc(OCC2=NS(=O)(=O)c3ccccc3N2)c1,–,–,–,11µM,–
O=C(O)c1ccc(N/N=C2/CCCc3ccccc32)cc1,–,–,–,7.1µM,–
COc1cc(C#Cc2c(C=O)n(C)c3ccccc23)cc(OC)c1,–,–,50.9,–,–
CSc1nc(N)nc(-c2cccs2)c1C#N,–,–,–,–,–
COc1cccc(CNC(=O)CN2C(=O)N(c3ccc(C)cc3C)S(=O)(=O)c3ccccc32)c1OC,·,·,·,–,·
Nc1nnc(SCC(=O)c2ccccc2)s1,–,–,–,–,–
O=C(Nc1ccc(N2CCCCC2)cc1)c1cccnc1Cl,–,–,–,10µM,–
CCN1CCN(C(=O)C2(NC(=O)Nc3ccccc3Cl)CCCCC2)CC1,–,–,–,–,–
CCOC(=O)c1ccccc1N/C=C/C(=O)c1cccs1,15.8µM,–,–,–,–
SMILES,p53 reactivation,Mito fusion act,IL2 activator,BRCA1 expr up,TCR activator
Clc1ccc(OCc2nc3ccccc3[nH]2)cc1,–,–,–,3.2µM,–
O=C(Nc1nc(-c2ccc(Cl)s2)cs1)c1ccccc1,–,–,–,–,–
O=C(COC(=O)CNC(=O)C1CCCCC1)NC1CC1,·,·,·,–,·
COc1ccc(N2CCN(C(c3nnnn3C3CCCC3)C(C)C)CC2)cc1 (stereo not given),–,12.6µM,–,–,–
CCCCOc1ccc(CC(=O)NOC)cc1,·,·,·,–,·
O=C(NCc1ccccn1)Nc1ccccc1Cl,–,–,–,–,–
CCCN1CNc2c(c(=O)[nH]c(=S)n2CCc2ccccc2C)C1,·,·,·,–,·
Cc1c(Cl)cccc1NC(=O)CSc1nc(=O)n(Cc2ccco2)c2c1CCC2,·,·,·,–,·
O=C(CC(Nc1ccccc1)C(=O)O)c1ccccc1 (stereo not given),?,–,–,11.2µM,–
CCOC(=O)c1ccc(NC(=O)C23CCC(C)(C(=O)O2)C3(C)C)cc1 (stereo not given),?,–,–,10µM,–
COc1ccc2cc(CCNC(=O)c3cccs3)c(=O)[nH]c2c1,?,–,–,2.82µM,–
O=C(Cn1nnc(-c2ccc(F)cc2)n1)N1CCCCC1,–,–,–,–,–
CC(=O)Oc1oc(-c2ccccc2)nc1C=Nc1ccccc1,–,–,–,–,–
N#C/C(=C\c1ccccc1)C(=O)Nc1ccccn1,–,–,–,–,–
CC(=O)N1CCc2c(sc3c2c(=O)n(CCc2ccccc2)c(=O)n3Cc2cccc(C)c2)C1,·,·,·,–,·
O=C(Nc1nc(-c2ccco2)cs1)c1ccccc1,?,–,–,8.9µM,–
COc1cc2c(cc1OC)-c1cc(=Nc3c(C)cc(C)cc3C)n(C)c(=O)n1CC2,·,18µM,·,–,·
Cc1c(C(=O)N2CCc3ccccc32)oc2c1C(=O)CC(C)(C)C2,?,–,–,13µM,–
COc1cc2c(cc1OC)-c1cc(NC3CCCC3)nc(=O)n1CC2,–,–,–,–,–
c1ccc(COc2ccc(CNCc3cccnc3)cc2)cc1,–,–,–,10µM,–
COc1cc(C2Nc3ccccc3C(=O)N2c2ccc(Cl)cc2)c(Cl)cc1OCC(=O)O (stereo not given),?,–,–,2.8µM,–
O=C(CCl)c1ccc2c(c1)CCCC2,·,·,·,–,·
CC1CCCCN1C(=O)c1cc(-c2ccc(Cl)c(Cl)c2)on1 (stereo not given),?,–,–,5.6µM,–
CC(Cc1cccs1)NC(=O)c1cccs1 (stereo not given),–,–,–,?,–
O=C(NCCC1=CCCCC1)c1cnc2n(c1=O)CCS2,?,–,–,8.9µM,–
SMILES,p53 reactivation,Mito fusion act,IL2 activator,BRCA1 expr up,TCR activator
O=C(CCc1ccccc1)Nc1ccc2c(c1)OCCO2,?,–,–,11µM,–
O=C(Nc1ccc2c(c1)OCCO2)N1CCN(Cc2ccccc2)CC1,–,–,–,13µM,–
CN(C)c1ccc(N=Cc2nc(-c3ccccc3)oc2OC(=O)c2cccc(Br)c2)cc1,?,–,–,3.2µM,–
CN(C)c1ncnc2c1ncn2-c1ccccc1,·,·,–,11µM,–
CCOc1ccc(NC(=O)Cc2ccccc2)cc1,?,–,–,7.1µM,–
CC(=O)c1sc(N/N=C\c2ccc(Br)cc2)nc1C,?,–,–,3.55µM,–
O=[N+]([O-])c1ccc(/C=C2\C=Cc3ccccc32)cc1,·,·,·,–,·
Clc1ccc(-c2nnc(-c3cccnc3)o2)cc1,·,–,–,7.9µM,–
N#CCC(=O)N/N=C\c1ccc(OC/C=C/c2ccccc2)cc1,–,–,–,5.01µM,–
CC(Cc1cccs1)NC(=O)Nc1ccc([N+](=O)[O-])cc1 (stereo not given),–,–,–,5.6µM,–
CCc1nc(SCc2ccc(F)cc2)n[nH]1,–,–,–,?,–
CCSc1ccccc1C(=O)Nc1nc2ccccc2c(=O)[nH]1,–,–,–,–,–
CCOC(=O)c1c(C)[nH]c(C=Nc2ccccc2)c1O,?,–,·,·,·
COc1cccc2cc(C(=O)NCCc3c(C)[nH]c4ccc(F)cc34)c(=O)oc12,·,·,·,–,·
COc1ccccc1Nc1nc(-c2cccnc2)cs1,·,–,–,10µM,·
